{
  "source": "PubChem BioAssay AID623870",
  "about": "(Broad Institute, 2012)",
  "note": "Among all 390,000 compounds or so, about 2,600 (0.67%) were called active.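 Rule for the calls: active = mean inhibition of replicates at least 50% and at least half of replicates each reaching 50%; inconclusive = half or more replicates reach 50% but mean below 50%; inactive = the rest.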 Only a selection was taken, and actives are over-represented in it overall.",
  "data": [
    {"molecular_target": "Transforming acidic coiled-coil-containing protein 3 (Homo sapiens) (UniProt Q9Y6A5)", "experiment": "inhibitors of ARNT PAS-B binding to TACC3 – biochemical, AlphaScreen, single concentration, primary screen (AID 623870);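 note: 0% = complete ARNT plus TACC3 wells and 100% = ARNT alone without TACC3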", "conditions": "AlphaScreen His-ARNT PAS-B/GST-TACC3 binding, luminescence; at 9.99 µM; stronger effect = higher value; TACC3 fragment carries E629A point mutation", "values": [
      {"smiles": "O=C1CSC(=S)N1/N=C/c1ccc(O)c([N+](=O)[O-])c1", "inhibition": "12.1% (inactive)"},
      {"smiles": "COc1ccc(NC(=O)N(C)C[C@@H]2Oc3c(NC(=O)C4CCOCC4)cccc3C(=O)N([C@H](C)CO)C[C@@H]2C)cc1", "inhibition": "26.5% (inactive)"},
      {"smiles": "COc1ccc(-n2c(O)c(C=NCC(c3ccco3)N3CCCC3)c3ccccc3c2=O)cc1OC", "note": "(centres undefined)", "inhibition": "5.52% (inactive)"},
      {"smiles": "Cc1ccccc1Nc1nc(N)nc(CSc2nnc3ccccn23)n1", "inhibition": "-0.395% (inactive)"},
      {"smiles": "CC(=O)Nc1cccc(C(=O)OCC(=O)Nc2nnc(-c3ccccc3)o2)c1", "inhibition": "55.1% (active)"},
      {"smiles": "CCCN1[C@@H]2c3ccc(-c4ccccc4OC)c(=O)n3C[C@H]1[C@H](CO)[C@H]2C(=O)NCc1ccccn1", "inhibition": "-0.436% (inactive)"},
      {"smiles": "Cc1ccc(S(=O)(=O)N(C)C[C@H]2Oc3c(NC(=O)C4CC4)cccc3C(=O)N([C@@H](C)CO)C[C@@H]2C)cc1", "inhibition": "-6.68% (inactive)"},
      {"smiles": "CO[C@H]1CN(C)C(=O)c2cc(NC(=O)Nc3cccc(F)c3)ccc2OC[C@H](C)N(C(C)=O)C[C@H]1C", "inhibition": "28% (inactive)"},
      {"smiles": "C[C@H]1CN([C@@H](C)CO)C(=O)c2cc(NC(=O)CCN3CCOCC3)ccc2O[C@@H]1CN(C)C(=O)Nc1ccc(C(F)(F)F)cc1", "inhibition": "26.6% (inactive)"},
      {"smiles": "COCC#Cc1ccc2c(c1)O[C@@H](CN(C)Cc1ccccn1)[C@@H](C)CN([C@@H](C)CO)S2(=O)=O", "inhibition": "-0.755% (inactive)"},
      {"smiles": "COc1ccccc1Nc1nc(N)nc(CN(C)C2CCCCC2)n1", "inhibition": "54% (active)"},
      {"smiles": "Cc1ccc(S(=O)(=O)N(C)C[C@@H]2Oc3c(NC(=O)c4nc5ccccc5s4)cccc3C(=O)N([C@H](C)CO)C[C@@H]2C)cc1", "inhibition": "9.91% (inactive)"},
      {"smiles": "CCCC(=O)Nc1ccc2c(c1)OC[C@H](C)N(C(=O)C1CCCC1)C[C@@H](C)[C@H](OC)CN(C)C2=O", "inhibition": "-5.43% (inactive)"},
      {"smiles": "C/C=C/c1cnc2c(c1)C(=O)N([C@@H](C)CO)C[C@@H](C)[C@H](CN(C)Cc1ccccc1)O2", "inhibition": "-2.09% (inactive)"},
      {"smiles": "COCC(=O)N1CC[C@@H]2[C@@H](CO)Nc3ccc(-c4ccc(C(=O)N(C)C)cc4)cc3[C@@H]21", "inhibition": "-12.5% (inactive)"},
      {"smiles": "COCCNC(=O)Cn1cc(C(=O)c2cccs2)c2ccccc21", "inhibition": "-1.09% (active)"},
      {"smiles": "C[C@H]1CN([C@@H](C)CO)C(=O)c2cc(-c3ccccc3F)cnc2O[C@@H]1CN(C)C", "inhibition": "6.21% (inactive)"},
      {"smiles": "Nc1nnnn1/N=C/c1cc([N+](=O)[O-])ccc1O", "inhibition": "75.7% (active)"},
      {"smiles": "CCC(=O)Nc1ccc2c(c1)C(=O)N(C)[C@@H]1CC[C@@H](CC(=O)NCCN3CCCCC3)O[C@@H]1CO2", "inhibition": "-4.58% (inactive)"}
    ]}
  ]
}
